We go through 5 molecules from PubChem BioAssay (NCATS).

Results filed as inconclusive are left out. Unmarked numbers belong to inactive results. The source made the active and inactive calls. Calls follow the shape of the dose curve; as a rule, active = well fitted curve in the direction sought with a large enough effect; inconclusive = small, poorly fitted or top-dose-only effect, or another doubt; inactive = no such curve, though single readings can be large; an effect the other way counts as inactive or inconclusive.

One experiment has as its system MCC-26. The experiment is described as follows: qHTS assay to identify novel small-molecules to repurpose for Merkel cell carcinoma treatment (AID 1296009). Also: nearly all actives have a fitted effect of over 60% in size. Also: potency is read from the fitted curve at half-maximal effect. The settings on record: MCC and control cell lines, CellTiter-Glo viability, 72 h; series mostly up to 46 µM. An outline of the steps: (§1)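 Viability readout: ATP luminescence (CellTiter-Glo) after 72 hr drug exposure at 37 degree celsius. Dose-response format was 8 points for NPC and 11 points for MIPE; data normalized to in-plate controls.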

A further experiment deals with MKL-1. Described as above. The settings on record: MCC and control cell lines, CellTiter-Glo viability, 72 h; series mostly up to 46 µM. An outline of the steps:
as §1
(In ATP-based viability assays light output follows the ATP content of the culture.)

The subject of the next experiment is C33A. The experiment is described as follows: Primary qHTS to identify gynecologic anti-cancer compounds using libraries of approved drugs and bioactive compounds (AID 1345084). Also: nearly all actives have a fitted effect of over 55% in size. The settings on record: Gynecologic cancer cell panel viability, ATPlite luminescence, 48 h; series mostly up to 57.5 µM. Put shortly: (§2)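 Cell viability after 48 h drug treatment, ATPlite luminescence readout; five doses.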

In the next experiment the test system is CAOV3. Described as above. The settings on record: Gynecologic cancer cell panel viability, ATPlite luminescence, 48 h; series mostly up to 57.5 µM. Put shortly:
as §2

The test system of the next experiment is CASKI. The description is as above. The settings on record: Gynecologic cancer cell panel viability, ATPlite luminescence, 48 h; series mostly up to 57.5 µM. Put shortly:
as §2

For another experiment, the system named is Es-2. The description is as above. The settings on record: Gynecologic cancer cell panel viability, ATPlite luminescence, 48 h; series mostly up to 57.5 µM. An outline of the steps: as §2
The next experiment concerns HeLa. The description is as above. The settings on record: Gynecologic cancer cell panel viability, ATPlite luminescence, 48 h; series mostly up to 57.5 µM. Put shortly: as §2
The next experiment has as its system Hek293T. The description is as above. The settings on record: Gynecologic cancer cell panel viability, ATPlite luminescence, 48 h, control line for the selectivity index; series mostly up to 57.5 µM. Put shortly: as §2
The next experiment concerns JEG-3. The description is as above. The settings on record: Gynecologic cancer cell panel viability, ATPlite luminescence, 48 h; series mostly up to 57.5 µM. An outline of the steps:
as §2

The next experiment has as its system OV90. The experiment is described as above. The settings on record: Gynecologic cancer cell panel viability, ATPlite luminescence, 48 h; series mostly up to 57.5 µM. Put shortly:
as §2

The next experiment has as its system PA-1. The description is as above. The settings on record: Gynecologic cancer cell panel viability, ATPlite luminescence, 48 h; series mostly up to 57.5 µM. An outline of the steps:
as §2

The test system of another experiment is SKOV3. Described as above. The settings on record: Gynecologic cancer cell panel viability, ATPlite luminescence, 48 h; series mostly up to 57.5 µM. Put shortly: as §2
Another experiment concerns Tov-21-G. The description is as above. The settings on record: Gynecologic cancer cell panel viability, ATPlite luminescence, 48 h; series mostly up to 57.5 µM. An outline of the steps: as §2
In a further experiment the test system is Tov112D. Described as above. The settings on record: Gynecologic cancer cell panel viability, ATPlite luminescence, 48 h; series mostly up to 57.5 µM. Put shortly: as §2
Experiment [1] is described as follows: Drug repurposing screens with cells derived from glioblastoma tumor samples (AID 1345199). Also: nearly all actives have a fitted effect of over 40% in size. Also: potency is read from the fitted curve at half-maximal effect. The settings on record: GBM patient neurospheres viability, ATP luminescence, 48 h. Put shortly: (§3)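 Primary testing used CD133+ neurospheres from four GBM patients, seven concentrations, 48 h exposure and ATP-based viability; confirmation added three slower-growing patient lines.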

The subject of another experiment is astro. The experiment is described as above. The settings on record: viability, ATP luminescence, 48 h; series mostly up to 45.9 µM. Put shortly:
as §3

In a further experiment the test system is MKL-2. The experiment is described as follows: qHTS assay to identify novel small-molecules to repurpose for Merkel cell carcinoma treatment (AID 1296009). Also: nearly all actives have a fitted effect of over 60% in size. Also: potency is read from the fitted curve at half-maximal effect. The settings on record: MCC and control cell lines, CellTiter-Glo viability, 72 h; series mostly up to 46 µM. An outline of the steps:
as §1
(qHTS replaces the single test concentration by a dilution series.)

Another experiment deals with NIH3T3. The experiment is described as above. The settings on record: MCC and control cell lines, CellTiter-Glo viability, 72 h; at 44.8 µM (top of the series) unless noted. An outline of the steps: as §1
Another experiment relates to UISO. Described as above. The settings on record: MCC and control cell lines, CellTiter-Glo viability, 72 h; series mostly up to 46 µM. An outline of the steps:
as §1

The next experiment relates to WaGa. The description is as above. The settings on record: MCC and control cell lines, CellTiter-Glo viability, 72 h; series mostly up to 46 µM. Put shortly:
as §1

The mark [2] stands for this setting: at 45.9 µM (top of the series), tumour line B.
[3] abbreviates: at 45.9 µM (top of the series), tumour line D.
The mark [4] stands for this setting: at 46 µM (top of the series), tumour line A.
Setting [5] is: at 46.1 µM (top of the series), tumour line C.
% is scaled to controls: 0 for no effect and ±100 for the full control effect.

As to `CC1=C(CC(=O)O)c2cc(F)ccc2/C1=C\c1ccc(S(C)(=O)=O)cc1`, the Potency entry in the experiment with MCC-26, in the experiment on MKL-1, with C33A, in the experiment on CAOV3, in the experiment on CASKI and with Es-2 was “inactive” in each case. Moreover, the Potency entry with HeLa, in the experiment on Hek293T, in the experiment with JEG-3, with OV90, in the experiment on PA-1 and with SKOV3 was “inactive” in each case. In addition, the Potency result in the experiment with Tov-21-G, with Tov112D and in the experiment on astro was “inactive” in each case. The activity, negative = cell killing in [1] (setting [2]) is -11.4%; in experiment [1] (setting [3]), -18.4%; in experiment [1] (setting [4]), -33%; in experiment [1] (setting [5]), 4.54%.
In the case of `CC(O)CN(CCN(CC(C)O)CC(C)O)CC(C)O` (stereo not drawn), the Potency result in the experiment with MKL-1, in the experiment on MKL-2, in the experiment on UISO, with WaGa, with C33A and in the experiment with CAOV3 was “inactive” each time. Also, the Potency entry in the experiment with CASKI, in the experiment on Es-2, in the experiment with HeLa, with Hek293T, in the experiment on JEG-3 and in the experiment with OV90 was “inactive” throughout. Besides, the Potency result with PA-1, in the experiment on SKOV3, with Tov-21-G, in the experiment with Tov112D and with astro was “inactive” in each case. Also, the molecule was called inactive with NIH3T3. Besides, the results for the activity, negative = cell killing in experiment [1] (setting [2]), in experiment [1] (setting [3]) and in [1] (setting [4]) were -16.3%, 3.18% and -27.7%, respectively.
Consider `CN1CCN(C2Cc3ccccc3Sc3ccc(Cl)cc32)CC1` (stereo not drawn), for which the Potency result in the experiment on MCC-26, in the experiment on C33A, with CASKI, in the experiment with Es-2, with HeLa and in the experiment on Hek293T was “inactive” in each case. The Potency result with JEG-3, with PA-1, with Tov-21-G and in the experiment with Tov112D was “inactive” each time. Also, the Potency was 26.6 µM (active) in the experiment on MKL-1; 26.6 µM (active) in the experiment with MKL-2; 23.7 µM (active) with UISO; 23.7 µM (active) in the experiment on WaGa; 22.4 µM (active) with astro.
In the case of `NCCNCCNCCNCCN`, the activity change, negative = cytotoxicity is -6.59% [at 9.22 µM] in the experiment on MCC-26; -8% [at 9.22 µM] with MKL-1; -0.706% [at 9.22 µM] in the experiment with MKL-2; 44% [at 9.22 µM] in the experiment with UISO; -2.21% [at 9.22 µM] in the experiment on WaGa; 13.2% [at 11.6 µM] with C33A. For the same molecule, the activity change, negative = cytotoxicity in the experiment with CASKI was 1.72% [at 11.6 µM]; in the experiment on Es-2, -5.14% [at 11.6 µM]; with HeLa, 8.61% [at 11.6 µM]; in the experiment on Hek293T, -2.17% [at 11.6 µM]; in the experiment on JEG-3, -3.13% [at 11.6 µM]; with OV90, 8.86% [at 11.6 µM]. Also, the activity change, negative = cytotoxicity in the experiment with PA-1 was 20.4% [at 11.6 µM]; with SKOV3, 0% [at 11.6 µM]; with Tov-21-G, -0.438% [at 11.6 µM]; with Tov112D, 0.19% [at 11.6 µM]. In addition, the results for the activity, negative = cell killing in [1] (setting [2]), in experiment [1] (setting [3]) and in experiment [1] (setting [5]) were -23.1%, -12.1% and 1.79%, respectively. In addition, the Potency entry in the experiment with astro was “inactive”.
With `CC(CN(C)C)CN1c2ccccc2CCc2ccccc21` (stereo not drawn), the Potency entry in the experiment with MCC-26, in the experiment with MKL-1, with UISO, with WaGa, in the experiment with C33A and in the experiment with CAOV3 was “inactive” throughout. For the same molecule, the Potency entry in the experiment with Es-2, with HeLa, in the experiment on Hek293T, with JEG-3, with PA-1 and with SKOV3 was “inactive” in each case. In addition, the Potency result in the experiment with Tov-21-G, in the experiment on Tov112D and with astro was “inactive” in each case. The activity, negative = cell killing was -0.604% in experiment [1] (at 20 µM (top of the series), tumour line C) and -19% in experiment [1] (at 21.2 µM (top of the series), tumour line B). For the same molecule, the Potency in experiment [1] (tumour line A) was 6.31 µM (active).
